# According to the supplement of paper PMC9023506:
# Counter-ions that a name gives are not always drawn.
# System: Danio rerio larvae (5 dpf)
# Assay: excitability to 1-s acoustic pulses, difference vs DMSO (percentage points (treated minus DMSO)); higher = more of the behaviour than the DMSO vehicle control
# Conditions: 10 µM; exposure time: 3 h pre-incubation + 3 h imaging
# Method: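 5-dpf wild-type zebrafish larvae were imaged in 96-well plates. They were treated with 190 Tocris FDA-approved drugs at 10 µM (1 µl/ml DMSO) for 3 h before and 3 h during imaging at 28.5 °C, 48 larvae per drug. Automated image analysis gave % time moving and optomotor responses. Values are drug group mean minus DMSO vehicle mean (n=844), in percentage points, for 10 behaviours.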
row,SMILES,excitability to 1-s acoustic pulses
1,Cc1cccc(C)c1OCC(C)N (stereo not given) [Mexiletine hydrochloride],1.36
2,CN1CC[C@@H](NC(=O)Nc2ccc(C#N)cc2)C[C@@H]1c1nc2ccccc2[nH]1,7.99
3,Clc1ccccc1C(c1ccccc1)(c1ccccc1)n1ccnc1 [Clotrimazole],14
4,C[C@H](Cc1cc2c(c(C(N)=O)c1)N(CCCO)CC2)NCCOc1ccccc1OCC(F)(F)F [Silodosin],21.7
5,NS(=O)(=O)c1cc(C(=O)O)c(NCc2ccco2)cc1Cl [Furosemide],0.211
6,CC(C)OC(=O)C(C)(C)Oc1ccc(C(=O)c2ccc(Cl)cc2)cc1 [Fenofibrate],4.84
7,COc1ccccc1OCC(O)CN1CCN(CC(=O)Nc2c(C)cccc2C)CC1 (stereo not given) [Ranolazine dihydrochloride],1.94
8,CCN(Cc1ccncc1)C(=O)C(CO)c1ccccc1 (stereo not given) [Tropicamide],0.232
9,OCCN1C[C@H](O)[C@@H](O)[C@H](O)[C@H]1CO [Miglitol],5.41
10,CC1CNc2c(cccc2S(=O)(=O)N[C@@H](CCCNC(=N)N)C(=O)N2CC[C@@H](C)C[C@@H]2C(=O)O)C1 (stereo not given in full) [Argatroban],0.477
11,CC(C)CN(C[C@@H](O)[C@H](Cc1ccccc1)NC(=O)O[C@H]1CO[C@H]2OCC[C@H]21)S(=O)(=O)c1ccc(N)cc1 [Darunavir],-1.74
12,C=CC(=O)N1CCC[C@@H](n2nc(-c3ccc(Oc4ccccc4)cc3)c3c(N)ncnc32)C1 [Ibrutinib],-2.71
13,O=C1CCc2ccc(OCCCCN3CCN(c4cccc(Cl)c4Cl)CC3)cc2N1 [Aripiprazole],16.5
14,CCC(C)(C)C(=O)O[C@H]1C[C@@H](C)C=C2C=C[C@H](C)[C@H](CC[C@@H]3C[C@@H](O)CC(=O)O3)[C@H]21 [Simvastatin],8.31
15,CN1CCC[C@@H]1CCO[C@](C)(c1ccccc1)c1ccc(Cl)cc1 [Clemastine fumarate],15.4
16,CCN(CC)CCNC(=O)c1c(C)[nH]c(/C=C2\C(=O)Nc3ccc(F)cc32)c1C [Sunitinib malate],14.4
17,CC(C)COCC(CN(Cc1ccccc1)c1ccccc1)N1CCCC1 (stereo not given) [Bepridil hydrochloride],15
18,COc1ccc(-c2ccc3cc(C(=O)O)ccc3c2)cc1C12CC3CC(CC(C3)C1)C2 [Adapalene],-0.119
19,CCOc1cc(CC(=O)N[C@@H](CC(C)C)c2ccccc2N2CCCCC2)ccc1C(=O)O [Repaglinide],9.31
20,NC(=O)N1c2ccccc2C=Cc2ccccc21 [Carbamazepine],-0.497

row,SMILES,excitability to 1-s acoustic pulses
1,CCOC(=O)[C@H](CCc1ccccc1)N[C@@H](C)C(=O)N1[C@H](C(=O)O)C[C@@H]2CCC[C@@H]21 [Ramipril],4.17
2,C[C@]12CC[C@@H]3c4ccc(O)cc4C[C@@H](CCCCCCCCC[S+]([O-])CCCC(F)(F)C(F)(F)F)[C@H]3[C@@H]1CC[C@@H]2O (stereo not given in full),2.14
3,COCCCOc1cc(C[C@@H](C[C@H](N)[C@@H](O)C[C@H](C(=O)NCC(C)(C)C(N)=O)C(C)C)C(C)C)ccc1OC [Aliskiren hemifumarate],12.2
4,Nc1ncn([C@@H]2O[C@H](CO)[C@@H](O)[C@H]2O)c(=O)n1 [5-Azacytidine],-3.59
5,N#Cc1ccc2[nH]cc(CCCCN3CCN(c4ccc5oc(C(N)=O)cc5c4)CC3)c2c1 [Vilazodone hydrochloride],16.8
6,CC(=O)Nc1ccc(O)cc1 [Acetaminophen],-2.54
7,CNC(=O)c1cc(Oc2ccc(NC(=O)Nc3ccc(Cl)c(C(F)(F)F)c3)cc2)ccn1 [Sorafenib],14.4
8,CCCN(CCC)S(=O)(=O)c1ccc(C(=O)O)cc1 [Probenecid],4.8
9,N#C[C@@H]1C[C@@H]2C[C@@H]2N1C(=O)[C@@H](N)C12CC3CC(CC(O)(C3)C1)C2 [Saxagliptin hydrochloride],2.82
10,CC(=O)NC[C@H]1CN(c2ccc(N3CCOCC3)c(F)c2)C(=O)O1 [Linezolid],7.52
11,Cc1ccc(NC(=O)c2ccc(CN3CCN(C)CC3)cc2)cc1Nc1nccc(-c2cccnc2)n1 [Imatinib mesylate],12.7
12,COCCc1ccc(OCC(O)CNC(C)C)cc1 (stereo not given) [Metoprolol tartrate],-8.67
13,COc1ccc(C[C@@H](C)NC[C@H](O)c2ccc(O)c(NC=O)c2)cc1 [Arformoterol tartrate],5.34
14,Cc1nc(Nc2ncc(C(=O)Nc3c(C)cccc3Cl)s2)cc(N2CCN(CCO)CC2)n1 [Dasatinib],16.9
15,CC(C)N(CCCCOCC(=O)NS(C)(=O)=O)c1cnc(-c2ccccc2)c(-c2ccccc2)n1 [Selexipag],5.77
16,CCCN(CCc1cccs1)[C@H]1CCc2c(O)cccc2C1 [Rotigotine hydrochloride],31.3
17,CC(=O)Oc1cc2c(s1)CCN(C(C(=O)C1CC1)c1ccccc1F)C2 (stereo not given) [Prasugrel],5.57
18,CC(C)c1nc(N(C)S(C)(=O)=O)nc(-c2ccc(F)cc2)c1/C=C/[C@@H](O)C[C@@H](O)CC(=O)O [Rosuvastatin calcium],-0.497
19,C[C@H]1O[C@H](O[C@H]2[C@H](O)[C@@H](O)[C@@H](O[C@H]3[C@H](O)[C@@H](O)C(O)O[C@@H]3CO)O[C@@H]2CO)[C@H](O)[C@@H](O)[C@@H]1N[C@H]1C=C(CO)[C@@H](O)[C@H](O)[C@H]1O (stereo not given in full) [Acarbose],-4.01
20,Nc1cc(N2CCCCC2)nc(N)[n+]1[O-] [Minoxidil],1
